PubChem BioAssay (NCI)
This is part of a sample that, as a whole, favours compounds with a hit. Of some 79,000 tested, about 15% had one in any assay. Activity calls are given as the source filed them. Cut-off read from the data, not from the text of the source: active = growth inhibition above about 70%; inactive = the rest.

Experiment: NCI Yeast Anticancer Drug Screen. Data for the rad14 strain (AID 159);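 note: 0% = growth of vehicle-treated control cultures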
Settings: S. cerevisiae rad14 strain growth inhibition, hits give high values
Description: Growth inhibition of yeast strains with defined genetic alterations is measured as a screen for potential anti-cancer activity. Selected strains with alterations in DNA damage repair or cell cycle control were exposed to compounds and growth inhibition was measured relative to vehicle treated controls. The strain used in this assay is rad14

Measured: growth inhibition

BrC1C2CCC3OC3C12 (stereo not given)
active: at 11.0 µM 98% | at 33.0 µM 99% | at 100.0 µM 99%
inactive: at 1.2 µM 0% | at 3.7 µM 3%

CC(C)OC(=O)NNc1c(Cl)cc(Cl)cc1Cl
inactive: at 1.2 µM -4% | at 3.7 µM -2% | at 11.0 µM 2% | at 33.0 µM 7% | at 100.0 µM 7%

O=C1c2ccccc2C(=O)c2c(O)c(NCCNCCO)cc(O)c21
active: at 33.0 µM 95% | at 100.0 µM 95%
inactive: at 1.2 µM -5% | at 3.7 µM -2% | at 11.0 µM 40%

COc1cc(OC)c(CSCC(NC(=O)OCC2c3ccccc3-c3ccccc32)C(=O)O)c(OC)c1 (stereo not given)
inactive: at 1.2 µM -2% | at 3.7 µM 10% | at 11.0 µM 68%
active: at 33.0 µM 96% | at 100.0 µM 99%

COC(=O)C(Cc1c[nH]c2ccccc12)N1CN(C)c2ccccc2C1=O (stereo not given)
active: at 100.0 µM 99%
inactive: at 1.2 µM 6% | at 3.7 µM -9% | at 11.0 µM -5% | at 33.0 µM -13%

Cc1ccc([N+](=O)[O-])c2c(NCCC[N+](C)(C)[O-])c3ccccc3nc12
inactive: at 1.2 µM 11% | at 3.7 µM 15% | at 11.0 µM 43%
active: at 33.0 µM 91% | at 100.0 µM 96%

OC1(c2ccccc2)C2CC=CC2C1(c1ccccc1)c1ccccc1 (stereo not given)
inactive: at 1.2 µM -3% | at 3.7 µM 4% | at 11.0 µM 6% | at 33.0 µM 0% | at 100.0 µM 19%

ClCCCOc1c(Cl)cc(Cl)cc1Cl
inactive: at 1.2 µM -4% | at 3.7 µM 2% | at 11.0 µM 5% | at 33.0 µM 1% | at 100.0 µM 13%
